Compound activity: PubChem, National Center for Advancing Translational Sciences (NCATS)
Vaccinia Venus: vaccinia inhibition (Venus reporter); Vaccinia virus Venus reporter expression, fluorescence; Potency, µM (series often up to 36.5 µM), for inactives: top-dose activity change, negative = inhibition, actives largely listed as inhibitors; 330,000 compounds, 0.46% hits; calls by dose curve; tested in A549 cells; further: potency means the concentration at half of the fitted maximal effect; nearly all actives have a fitted effect of over 30% in size
HCMV inh: blocks human cytomegalovirus replication; AID 1259415; activity change, negative = inhibition, % at 57.5 µM; HFF cells, HCMV-luciferase reporter, 72 h; stronger effect = lower value; 410,000 compounds, 4.5% hits; in the data active means activity change below about -60%; inconclusive means no clear call, values can overlap the other calls; inactive means above about -39%
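Two compound doses tested in HFFs infected with HCMV-luciferase, MOI 1 PFU/cell, 72 h at 37C. Lysate luminescence read with OneGlo; data normalized against buffer-only and 10uM Salinomycin inhibitor controls.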
FMDV antiviral: foot and mouth disease virus antiviral activity; FMDV antiviral cell-based qHTS; Potency, µM (doses to about 57.9 µM), for inactives: at the top dose activity change, negative = inhibition, hits mostly inhibitors; 410,000 compounds, 1.2% hits; AID 1159524; calls by dose curve; tested in HEK293T cells; further: read-out not given here; potency means the concentration at half of the fitted maximal effect; nearly all actives have a fitted effect of over 45% in size
VACV mCherry inh: inhibitors of vaccinia virus infection (mCherry reporter signal) | 310,000 compounds, 0.63% hits | AID 720579 | Potency, µM (highest dose often 36.5 µM), for the others: at the top dose activity change, negative = inhibition, actives largely listed as inhibitors | Vaccinia virus mCherry reporter infection, fluorescence; calls by dose curve; tested in A549 cells; further: potency means the concentration at half of the fitted maximal effect; nearly all actives have a fitted effect of over 35% in size
LASV entry inh: inhibitors of Lassa virus binding or cell entry. Lassa virus pseudotype entry inhibition, cell reporter. Potency, µM (highest dose often 37.9 µM), for the others: at the top dose activity change, negative = inhibition, hits mostly inhibitors. 300,000 compounds, 1.2% hits; calls by dose curve; tested in HEK293 cells; further: potency means the concentration at half of the fitted maximal effect; nearly all actives have a fitted effect of over 50% in size
Marburg entry inh: inhibitors of Marburg virus binding or cell entry; Marburg virus pseudotyped entry inhibition, cell reporter; Potency, µM (titrated, usually from 37.8 µM), inactives show at the top dose activity change, negative = inhibition, actives largely listed as inhibitors; 300,000 compounds, 1.8% hits; calls by dose curve; tested in HEK293 cells; further: potency means the concentration at half of the fitted maximal effect
* = called active by the depositor; i = inactive; ? = inconclusive; · = no result shown; + = active, no number; [ ] = remark or other dose. Shown are actives, neighbours in structure and some others; about 6.5% of the full set was active somewhere. On the % scale 0 is the no-effect control and ±100 the full control effect.

SMILES	Vaccinia Venus	HCMV inh	FMDV antiviral	VACV mCherry inh	LASV entry inh	Marburg entry inh
C=C(c1ccccc1)[C@H](C#N)C1CCCC1	·	14.7	·	·	·	·
Cc1cc(C)n(CC(=O)NC2CCCCC2C)c(=O)c1C#N (centres undefined)	-9.7%	-36.3	-20.7%	i	-9.3%	-1.2%[46.1 µM]
Cc1cccc(C(=O)NCC2Cc3cc(F)cc(-c4cnccn4)c3O2)n1 (centres undefined)	1.2%	·	-15.0%	-7.3%	·	·
CC(Sc1ccccc1)C(=O)Nc1ccc(S(=O)(=O)N2CCOCC2)cc1 (centres undefined)	-6.5%	-64.0*	5.2%	-15.5%	-10.6%	7.9%
COc1cccc(NC(=O)N2CCc3ccccc3C2)c1	-20.2%	160.4	11.2%	-13.7%	-8.8%[46.1 µM]	-3.9%[46.1 µM]
CC(Oc1ccc(F)cc1)C(=O)NCC1(N(C)C)CCCCC1 (centres undefined)	-5.0%	-19.3	?	-9.5%	2.2%[46.1 µM]	-0.6%[46.1 µM]
CC12CCC(C(=O)Nc3ccc(Cl)cc3)([C@H](Br)C1=O)C2(C)C (some centres undefined)	-4.2%	-60.5*	-26.7%	i	3.6%	-11.8%[46.1 µM]
O=C(c1ccc(Cl)cc1)N1CCc2c([nH]c3ccccc23)C1C(F)(F)F (centres undefined)	-26.9%	?	-29.4%	i	?	11.2µM*
O=[N+]([O-])c1ccc(Sc2ccccc2Cl)nc1	·	-27.3	-22.4%	·	-2.4%	?
C[C@H](c1ccccc1)N1C[C@@H](COCc2ccccc2)Oc2cccc(Oc3ccc(F)cc3)c2S1(=O)=O	·	?	·	·	3.53µM*	·
COc1ccc(CC(=O)Nc2nc(-c3ccc(F)c(F)c3)cs2)cc1	-6.2%	?	?	-3.8%	?	?
Cc1c(N)cc[n+](CC(=O)c2ccccc2)c1C	-15.2%	-76.3*	-11.5%	-3.8%	-17.8%	-29.9%[46.1 µM]
COc1ccc(O)c(/C=N/NC(=S)NCCc2ccccc2)c1	?	-19.4	-23.8%	?	?	?
COC(=O)c1ccc(NC(=O)C(=O)NCC(c2cccnc2)N2CCc3ccccc32)cc1 (centres undefined)	-12.2%	10.8	11.2µM*	-14.7%	-14.4%[46.1 µM]	·
O=C(Nc1cccc(F)c1)C1CCCN(S(=O)(=O)c2cnc[nH]2)C1 (centres undefined)	·	-61.8*	-20.5%	·	·	·
CN=C1S/C(=C\c2cccn2-c2cccc(Br)c2)C(=O)N1C	·	-65.2*	4.6%	·	3.2%	-8.8%
O=C(CSc1ccccn1)N1CCN(c2ccccc2)CC1	·	38.2	37.5%	·	4.0%	16.3%
CC(C)N(C(=O)CSc1ccc(S(=O)(=O)N2CCCCC2)cn1)c1ccccc1	·	-8.3	?	·	·	·
CCOC(=O)C1=C2C=C(OCC)C=CC2OC1c1ccccc1 (centres undefined)	·	·	·	·	·	-25.2%[46.1 µM]
N#CN=c1snc(-c2ccccc2Cl)n1-c1ccccc1Cl	?	·	·	11.2µM*	·	·
c1ccc2c(c1)nc(N1CCOCC1)c1ccccc12	-11.6%	-38.1	5.1%	i	-29.8%[46.1 µM]	-19.5%[46.1 µM]
C=C(CCO)C1=CCN(S(=O)C(C)(C)C)[C@@H]1CCO (some centres undefined)	-15.3%	-27.4	-5.4%	-17.2%	·	·
CCn1cc(C(=O)NCCc2ccc(Cl)cc2)c(=O)c2cc(S(=O)(=O)N(C)C)ccc21	·	37.5	0.0%	·	·	·
CCN(CC)S(=O)(=O)c1ccc2c(c1)N(CC(=O)N(CCc1ccncc1)C(C)C)C(=O)CO2	·	-24.3	8.2%	·	-12.2%	0.6%
O=C(NCCCc1ccccc1)c1ccc(CS(=O)Cc2ccc(Cl)cc2)o1 (centres undefined)	·	-17.9	-12.6%	·	·	·
SMILES	Vaccinia Venus	HCMV inh	FMDV antiviral	VACV mCherry inh	LASV entry inh	Marburg entry inh
CN(Cc1ccccc1)C(=O)c1oc(=O)c2ccccc2c1-c1ccccc1	-16.4%	4.8	-2.7%	i	2.0%	0.1%
CCOc1ccc(-n2c(C)c(C(C)=O)c3cc(O)ccc32)cc1	·	-61.7*	-6.6%	·	·	·
COc1ccc(S(=O)(=O)N2CCN(C(=O)CCNC(=O)c3ccccc3Cl)CC2)cc1	-21.9%	-97.7*	-13.7%	-5.1%	17.5%	?
COc1ccc(C=CNC(=O)c2ccc(OC)cc2)cc1	·	·	·	·	·	17.8%[14.2 µM]
COC(=O)c1cccc(C(=O)NCc2nc(-c3cccc(NC(=O)c4ccoc4C)c3)oc2C)c1	-23.0%	·	22.4µM*	-26.4%	·	·
S=c1[nH]nc(-c2ccccc2)n1/N=C/c1ccc(-c2ccccc2Cl)o1	12.4%	?	0.0%	?	0.82µM*	0.708µM*
CCc1nc(-c2cc3ccc(C)cc3[nH]c2=O)no1	·	-70.9*	59.6%	·	?	8.0%
Cc1cccc(NC(=O)c2sc3nc(-c4ccccc4)cn3c2C)c1C	-10.7%	1.7	27.7%	-12.5%	-13.0%[46.1 µM]	·
Cn1c(=O)c2[nH]c(CCCCCCCCc3nc4ccccc4[nH]3)nc2n(C)c1=O	-26.6%	-91.2*	12.6µM*	?	11.2µM*	?
COc1ccc(OCC(=O)Nc2ccccc2C(=O)OCc2cc(=O)n3nc(C)sc3n2)cc1	-11.8%	-22.1	20µM*	-15.9%	18.0%[46.1 µM]	·
O=C(CSc1nncn2c1cc1sccc12)Nc1ccccc1C(F)(F)F	-3.5%	-72.7*	-11.2%	-6.2%	7.9%[46.1 µM]	·
Cc1ccccc1CCNC(=O)c1ccc(Cl)c(S(=O)(=O)N2CC(C)OC(C)C2)c1 (centres undefined)	?	-88.4*	17.8µM*	-20.9%	-20.1%	?
CC(C)CCNC(=S)Nc1ccc(Br)cc1	?	?	-15.7%	-12.6%	?	?
Cc1cccc(C)c1Nc1oc(-c2ccccc2)nc1C(C)(C)C	·	·	·	·	·	1.6%[14.2 µM]
COc1ccc2ccccc2c1/C=N/NC(=O)c1cccc([N+](=O)[O-])c1	-13.0%	-61.9*	1.6%	i	-2.4%[46.1 µM]	-0.9%[46.1 µM]
COc1ccc(-n2nnnc2C2(C)CCC(=O)N2Cc2ccccc2)cc1 (centres undefined)	-2.0%	?	-6.4%	-21.6%	·	·
COc1ccc(C2=NOC(COc3ccc4c(C)cc(=O)oc4c3)C2)c(OC)c1 (centres undefined)	?	-68.9*	2.9%	?	?	?
O=C(CSc1c2c(nc3cc(Cl)ccc13)CCCC2)N1CCN(c2ccccc2)CC1	-17.9%	-78.0*	?	-18.1%	-9.7%[46.1 µM]	-27.2%[46.1 µM]
COc1cccc(C(=O)OCC(=O)c2ccc(S(=O)(=O)N3CCCCC3)cc2)c1OC	-14.8%	-99.6*	?	-18.2%	1.3%	?
